The compounds below were run on Aedes aegypti larvae (assay: larval motility relative to same well at 0 h (fraction); higher = more motile (less active compound), active = 0.4 or less). Settings: 10 µM; 2 h.
Procedure: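 MMV Pandemic Response Box compounds were tested at 10 µM (1% v/v DMSO) on Aedes aegypti larvae (18-24 h after hatching, about 10 per well, 96-well plates). Motility was quantified with INVAPP (200-frame movies) at 0, 2 and 24 h. Each well's motility was divided by its own 0 h score, and the median of 3 independent screens is reported.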

Q: With Cn1c2ccccc2c(=O)c2c(O)cccc21 as the compound, how does the larval motility read?
A: Its larval motility is 1.15 (inactive).

Q: CCCCN1C[C@H](O)[C@@H](O)[C@H](O)[C@H]1CO was tested. Which larval motility did it give?
A: Its larval motility is 0.87 (inactive).

Q: Which larval motility does the source give for CCCCCCCCCN1C[C@@H](O)[C@H](O)[C@@H](O)[C@@H]1CO here?
A: Its larval motility is 0.996 (inactive).

Q: For OC(Cn1cncn1)(Cn1cncn1)c1ccc(F)cc1F, which larval motility is on record?
A: Its larval motility is 1.05 (inactive).

Q: CCCNc1ccc(S(=O)(=O)Nc2cc(C)on2)cc1 was tested. Which larval motility did it give?
A: Its larval motility is 0.414 (inactive).

Q: Clc1cc2nc(C3CCNCC3)n(Cc3ccc(CNCCc4cnc[nH]4)cc3)c2cc1Cl was tested. Which larval motility did it give?
A: The larval motility was 0.575 (inactive).

Q: How did the larval motility turn out when COc1ccc2c(c1)cc(CNC(=O)c1cc3ccccc3o1)n2CC(=O)O was run?
A: The larval motility was 0.674 (inactive).

Q: How did the larval motility turn out when CCCCCc1ccc(C(=O)NCCn2cc(CCCCCc3cnc(N)[nH]3)nn2)cc1 was run?
A: Its larval motility is 0.643 (inactive).

Q: For CCC(C)n1ncn(-c2ccc(N3CCN(c4ccc(OCC5COC(Cn6cncn6)(c6ccc(Cl)cc6Cl)O5)cc4)CC3)cc2)c1=O (stereo not given), which larval motility is on record?
A: Its larval motility is 0.656 (inactive).

Q: For Cc1ccc(NC(=O)c2ccc(CN3CCN(C)CC3)cc2)cc1Nc1nccc(-c2cccnc2)n1, which larval motility is on record?
A: Its larval motility is 0.64 (inactive).

Q: Which larval motility does the source give for CN(C)CC(=O)Nc1ccc2[nH]c(=O)c3ccccc3c2c1 here?
A: Its larval motility is 0.338 (active).

Q: With O=S(=O)(NCB(O)O)c1ccc(-c2nnn[nH]2)cc1C(F)(F)F as the compound, how does the larval motility read?
A: Its larval motility is 0.999 (inactive).

Q: For NC(=O)c1cnc2ccc(S(=O)(=O)c3ccccc3)cc2c1Nc1ccc(O)cc1, which larval motility is on record?
A: Its larval motility is 1.25 (inactive).

Q: How did the larval motility turn out when CCOc1ccc(/C=N/NC(=O)C2CC2c2ccc(C(C)(C)C)cc2)cc1OCC (stereo not given) was run?
A: Its larval motility is 1.29 (inactive).

Q: CC1CN(c2ncnc3c2c(-c2ccccc2)cn3-c2ccc(F)cc2)CC(C)O1 (stereo not given) was tested. Which larval motility did it give?
A: Its larval motility is 0.791 (inactive).

Q: How did the larval motility turn out when Nc1nc(O)c2ncn(COC(CO)CO)c2n1 was run?
A: The larval motility was 1.05 (inactive).

Q: With Nc1cc(-c2nc3ccccc3[nH]2)n[nH]c1=O as the compound, how does the larval motility read?
A: The larval motility was 1.17 (inactive).

Q: How did the larval motility turn out when CC(C)/N=c1\cc2n(-c3ccc(Cl)cc3)c3ccccc3nc-2cc1Nc1ccc(Cl)cc1 was run?
A: Its larval motility is 0.957 (inactive).

Q: With Oc1c(C(Nc2ccccn2)c2ccccc2)ccc2cccnc12 (stereo not given) as the compound, how does the larval motility read?
A: Its larval motility is 0.721 (inactive).

Q: With O=C(O)C(Cc1c[nH]c2ccccc12)N1C(=O)c2ccccc2C1=O (stereo not given) as the compound, how does the larval motility read?
A: The larval motility was 1.75 (inactive).

Same assay, conditions: 10 µM; 24 h

Q: With Cn1c2ccccc2c(=O)c2c(O)cccc21 as the compound, how does the larval motility read?
A: Its larval motility is 1.13 (inactive).

Q: With CCCCN1C[C@H](O)[C@@H](O)[C@H](O)[C@H]1CO as the compound, how does the larval motility read?
A: Its larval motility is 0.809 (inactive).

Q: For CCCCCCCCCN1C[C@@H](O)[C@H](O)[C@@H](O)[C@@H]1CO, which larval motility is on record?
A: Its larval motility is 1.3 (inactive).

Q: For OC(Cn1cncn1)(Cn1cncn1)c1ccc(F)cc1F, which larval motility is on record?
A: The larval motility was 0.875 (inactive).

Q: For CCCNc1ccc(S(=O)(=O)Nc2cc(C)on2)cc1, which larval motility is on record?
A: Its larval motility is 0.825 (inactive).

Q: Which larval motility does the source give for Clc1cc2nc(C3CCNCC3)n(Cc3ccc(CNCCc4cnc[nH]4)cc3)c2cc1Cl here?
A: The larval motility was 0.981 (inactive).

Q: With COc1ccc2c(c1)cc(CNC(=O)c1cc3ccccc3o1)n2CC(=O)O as the compound, how does the larval motility read?
A: The larval motility was 0.871 (inactive).

Q: For CCCCCc1ccc(C(=O)NCCn2cc(CCCCCc3cnc(N)[nH]3)nn2)cc1, which larval motility is on record?
A: Its larval motility is 0.914 (inactive).

Q: CCC(C)n1ncn(-c2ccc(N3CCN(c4ccc(OCC5COC(Cn6cncn6)(c6ccc(Cl)cc6Cl)O5)cc4)CC3)cc2)c1=O (stereo not given) was tested. Which larval motility did it give?
A: Its larval motility is 0.571 (inactive).

Q: For Cc1ccc(NC(=O)c2ccc(CN3CCN(C)CC3)cc2)cc1Nc1nccc(-c2cccnc2)n1, which larval motility is on record?
A: The larval motility was 0.702 (inactive).

Q: CN(C)CC(=O)Nc1ccc2[nH]c(=O)c3ccccc3c2c1 was tested. Which larval motility did it give?
A: The larval motility was 0.463 (inactive).

Q: Which larval motility does the source give for O=S(=O)(NCB(O)O)c1ccc(-c2nnn[nH]2)cc1C(F)(F)F here?
A: The larval motility was 1.46 (inactive).

Q: Which larval motility does the source give for NC(=O)c1cnc2ccc(S(=O)(=O)c3ccccc3)cc2c1Nc1ccc(O)cc1 here?
A: Its larval motility is 1.01 (inactive).

Q: For CCOc1ccc(/C=N/NC(=O)C2CC2c2ccc(C(C)(C)C)cc2)cc1OCC (stereo not given), which larval motility is on record?
A: The larval motility was 1.4 (inactive).

Q: CC1CN(c2ncnc3c2c(-c2ccccc2)cn3-c2ccc(F)cc2)CC(C)O1 (stereo not given) was tested. Which larval motility did it give?
A: The larval motility was 0.856 (inactive).

Q: Nc1nc(O)c2ncn(COC(CO)CO)c2n1 was tested. Which larval motility did it give?
A: Its larval motility is 0.821 (inactive).

Q: For Nc1cc(-c2nc3ccccc3[nH]2)n[nH]c1=O, which larval motility is on record?
A: The larval motility was 1.18 (inactive).

Q: How did the larval motility turn out when CC(C)/N=c1\cc2n(-c3ccc(Cl)cc3)c3ccccc3nc-2cc1Nc1ccc(Cl)cc1 was run?
A: The larval motility was 0.786 (inactive).

Q: Which larval motility does the source give for Oc1c(C(Nc2ccccn2)c2ccccc2)ccc2cccnc12 (stereo not given) here?
A: Its larval motility is 1.07 (inactive).

Q: How did the larval motility turn out when O=C(O)C(Cc1c[nH]c2ccccc12)N1C(=O)c2ccccc2C1=O (stereo not given) was run?
A: Its larval motility is 1.18 (inactive).
